In PubChem BioAssay one finds composite z-score and z-score data, which are given here for 8 compounds.

Calls of active or inactive are those of the source.

A short description of experiment [1]: binders of probe aFSTL3 on microarray, primary screen, stem cell growth factor project, biochemical, small-molecule microarray, fluorescence 635/667 (AID 1064).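 Further: measures binding of the biotinylated anti-FSTL3 antibody to printed compounds.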 To be noted: higher = more signal.
Experiment [2] is described as follows: binders from COS7 lysate, DM2A8 probe, primary screen, torsin A project, cell lysate, small-molecule microarray, fluorescence 635/667 (AID 1065). The settings on record: higher = more signal, COS7 lysate expressing mutant human TOR1A.
Experiment [3] in a line: binders of probe aFGF2 on microarray, primary screen, stem cell growth factor project, biochemical, small-molecule microarray, fluorescence 635/667 (AID 1067).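 Further: measures binding of biotinylated aFGF2 protein to printed compounds on slides; z-score merges feature fluorescence and signal-to-noise across triplicate slides.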 To be noted: higher = more signal.
The nature of experiment [4]: binders of probe aFGF10 on microarray, primary screen, stem cell growth factor project, biochemical, small-molecule microarray, fluorescence 635/667 (AID 1071).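 Further: score merges 667 nm spot intensity and signal to noise from triplicate slides.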 To be noted: higher = more signal.
The target of experiment [5] is Neurogenic locus notch homolog protein 2 (Homo sapiens) (UniProt Q04721). The experiment is described as follows: Notch2 binders on small-molecule microarrays, primary screen, biochemical, small-molecule microarray, 635 nm fluorescence, stem cell growth factors (AID 1073). The settings on record: Notch2 binding, higher = more signal.
Neurogenic locus notch homolog protein 2 (Homo sapiens), sequence (Q04721 whole entry, looked up, canonical isoform): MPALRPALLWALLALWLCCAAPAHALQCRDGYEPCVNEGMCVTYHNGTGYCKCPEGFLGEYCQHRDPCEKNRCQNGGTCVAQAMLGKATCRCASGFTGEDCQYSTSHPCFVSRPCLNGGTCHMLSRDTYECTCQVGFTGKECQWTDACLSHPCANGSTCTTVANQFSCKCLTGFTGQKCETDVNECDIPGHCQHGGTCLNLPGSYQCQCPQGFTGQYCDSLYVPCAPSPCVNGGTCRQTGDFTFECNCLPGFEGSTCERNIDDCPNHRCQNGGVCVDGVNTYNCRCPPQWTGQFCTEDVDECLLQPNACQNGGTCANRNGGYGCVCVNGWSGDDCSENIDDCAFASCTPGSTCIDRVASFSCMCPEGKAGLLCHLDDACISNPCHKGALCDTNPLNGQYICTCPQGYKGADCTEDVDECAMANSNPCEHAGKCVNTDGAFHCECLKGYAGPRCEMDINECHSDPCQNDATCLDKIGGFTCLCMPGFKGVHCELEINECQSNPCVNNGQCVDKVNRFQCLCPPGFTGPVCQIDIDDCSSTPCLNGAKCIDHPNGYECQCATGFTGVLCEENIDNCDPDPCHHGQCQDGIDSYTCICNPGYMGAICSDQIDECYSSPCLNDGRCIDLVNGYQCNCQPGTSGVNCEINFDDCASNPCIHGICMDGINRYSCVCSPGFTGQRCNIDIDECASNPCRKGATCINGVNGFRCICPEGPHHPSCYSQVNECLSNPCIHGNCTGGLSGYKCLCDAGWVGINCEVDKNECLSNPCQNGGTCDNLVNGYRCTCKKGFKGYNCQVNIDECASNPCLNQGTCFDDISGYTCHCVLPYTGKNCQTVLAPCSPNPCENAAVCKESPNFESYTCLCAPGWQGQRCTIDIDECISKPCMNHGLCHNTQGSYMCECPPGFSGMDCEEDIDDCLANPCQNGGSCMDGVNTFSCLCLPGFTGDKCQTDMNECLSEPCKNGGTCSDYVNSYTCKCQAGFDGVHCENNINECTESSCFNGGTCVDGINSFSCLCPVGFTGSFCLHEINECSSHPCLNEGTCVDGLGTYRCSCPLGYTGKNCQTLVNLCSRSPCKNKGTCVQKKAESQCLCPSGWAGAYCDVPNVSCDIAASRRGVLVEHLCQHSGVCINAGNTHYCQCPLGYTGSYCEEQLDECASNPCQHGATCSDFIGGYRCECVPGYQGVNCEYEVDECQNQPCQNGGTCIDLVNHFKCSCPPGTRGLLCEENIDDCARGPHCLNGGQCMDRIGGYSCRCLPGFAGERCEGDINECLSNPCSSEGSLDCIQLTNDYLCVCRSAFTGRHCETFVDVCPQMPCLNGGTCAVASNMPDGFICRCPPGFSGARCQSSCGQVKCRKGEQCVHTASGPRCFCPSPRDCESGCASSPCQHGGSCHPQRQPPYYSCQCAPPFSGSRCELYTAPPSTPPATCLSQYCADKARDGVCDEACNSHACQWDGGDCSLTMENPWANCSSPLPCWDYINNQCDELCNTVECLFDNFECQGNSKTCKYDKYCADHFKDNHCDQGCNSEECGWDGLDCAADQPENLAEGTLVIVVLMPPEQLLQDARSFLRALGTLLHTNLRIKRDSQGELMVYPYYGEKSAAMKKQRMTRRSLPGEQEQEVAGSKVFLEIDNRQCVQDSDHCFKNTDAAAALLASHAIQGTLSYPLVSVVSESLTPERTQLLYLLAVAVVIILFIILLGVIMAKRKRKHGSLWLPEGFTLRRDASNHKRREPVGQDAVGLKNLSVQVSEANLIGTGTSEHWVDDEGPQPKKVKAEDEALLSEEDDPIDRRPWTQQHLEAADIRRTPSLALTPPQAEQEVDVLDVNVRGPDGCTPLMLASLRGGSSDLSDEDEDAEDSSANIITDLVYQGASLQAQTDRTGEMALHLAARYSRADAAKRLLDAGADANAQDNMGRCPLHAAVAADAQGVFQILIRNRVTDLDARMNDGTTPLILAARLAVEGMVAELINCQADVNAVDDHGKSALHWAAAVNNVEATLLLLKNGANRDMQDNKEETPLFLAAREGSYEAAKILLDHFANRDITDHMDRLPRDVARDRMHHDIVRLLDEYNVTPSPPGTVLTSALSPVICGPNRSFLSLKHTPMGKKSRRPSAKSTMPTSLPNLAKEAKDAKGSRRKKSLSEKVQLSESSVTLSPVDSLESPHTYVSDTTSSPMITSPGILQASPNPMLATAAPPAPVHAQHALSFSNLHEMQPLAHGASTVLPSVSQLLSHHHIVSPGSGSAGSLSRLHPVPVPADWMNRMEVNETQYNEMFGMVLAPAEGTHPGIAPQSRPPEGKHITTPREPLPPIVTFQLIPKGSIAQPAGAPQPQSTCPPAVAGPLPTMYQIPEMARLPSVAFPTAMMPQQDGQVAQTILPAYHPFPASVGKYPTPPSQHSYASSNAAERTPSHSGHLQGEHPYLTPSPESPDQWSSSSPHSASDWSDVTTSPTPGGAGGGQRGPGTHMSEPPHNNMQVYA
Experiment [6] concerns the target Pro-neuregulin-1, membrane-bound isoform (Homo sapiens) (UniProt Q02297). The experiment is described as follows: NRG1 binders on small-molecule microarrays, primary screen, psychiatric disease protein project, biochemical, small-molecule microarray, fluorescence 635/667 (AID 1075).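 Further: score combines 667 nm spot fluorescence with signal to noise.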 To be noted: NRG1 binding, 635 nm fluorescence, higher = more signal.
Experiment [7] deals with Neuregulin-1 EGF-like domain. The experiment is described as follows: binders of neuregulin-1 EGF-like domain, primary screen, biochemical, small-molecule microarray, 635 nm fluorescence (AID 1081).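 Further: binding of the protein to compounds printed on small-molecule microarray slides.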 The settings on record: small-molecule microarray binding, higher = more signal.
Experiment [8] in a line: FRG1 promoter luciferase signal modulators, primary screen, FRG1 inhibition for FSHD, cell-based, C2C12 myotubes, firefly/Renilla luciferase, luminescence (AID 1084). The settings on record: higher = more signal, called active from +8 up or from −8 down.
Experiment [9] in a line: binders of probe aFST on microarray, primary screen, stem cell growth factor project, biochemical, small-molecule microarray, fluorescence 635/667 (AID 1086).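 Further: score merges 667 nm fluorescence with signal-to-noise of each printed compound spot.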 To be noted: higher = more signal.
A short description of experiment [10]: binders of probe aHhip on microarray, primary screen, stem cell growth factor project, biochemical, small-molecule microarray, fluorescence 635/667 (AID 1087).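 Further: score merges spot fluorescence at 667nm with spot signal to noise ratio.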 To be noted: higher = more signal.

Pro-neuregulin-1, membrane-bound isoform (Homo sapiens), sequence (Q02297 whole entry, looked up, the tested form may be a part, canonical isoform): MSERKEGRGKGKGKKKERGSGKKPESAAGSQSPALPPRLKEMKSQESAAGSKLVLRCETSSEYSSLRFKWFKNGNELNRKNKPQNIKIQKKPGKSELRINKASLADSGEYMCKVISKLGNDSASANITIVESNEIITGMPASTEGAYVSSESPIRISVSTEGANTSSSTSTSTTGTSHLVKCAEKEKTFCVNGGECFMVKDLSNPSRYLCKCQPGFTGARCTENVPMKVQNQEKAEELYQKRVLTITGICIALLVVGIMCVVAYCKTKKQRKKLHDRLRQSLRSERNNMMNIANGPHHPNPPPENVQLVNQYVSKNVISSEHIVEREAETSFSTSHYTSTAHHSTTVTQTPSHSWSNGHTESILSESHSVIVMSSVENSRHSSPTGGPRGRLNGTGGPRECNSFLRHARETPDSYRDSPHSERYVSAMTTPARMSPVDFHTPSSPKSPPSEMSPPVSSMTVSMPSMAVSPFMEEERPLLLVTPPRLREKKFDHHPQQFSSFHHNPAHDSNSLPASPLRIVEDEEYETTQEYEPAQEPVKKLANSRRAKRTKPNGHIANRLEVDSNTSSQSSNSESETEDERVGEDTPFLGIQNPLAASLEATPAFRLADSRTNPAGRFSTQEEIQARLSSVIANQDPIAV

Consider `O=C1[C@]2(CO)C=C(Br)[C@@H](C[C@@H]2c2ccccc2)[C@@]12CO2`, for which the composite z-score in experiment [1] was -0.333; in experiment [2] it was -0.61; in [3], -0.0507; in experiment [4] it was -0.0238; in experiment [5], 0.0861; in [6] it was 0.251. Also, the results for the composite z-score in experiment [7], in experiment [9] and in experiment [10] were 0.245, -0.0624 and -0.134, respectively. For the same compound, in experiment [8], the z-score is 1.2 (inactive).

Regarding `O=C(NCc1ccccc1)[C@]1(CCS(=O)(=O)c2ccccc2)N=C(c2ccc(OCCCO)cc2)O[C@@H]1c1ccccc1`, the composite z-score in experiment [1] turned out to be 0.0169; in experiment [2], 0.938; in [3] it was 0.0485; in experiment [4] it was 1.05; in experiment [5], 1.68; in experiment [6] it was 1.48. The results for the composite z-score in experiment [7], in experiment [9] and in experiment [10] were 1.18, 1.31 and -0.378, respectively. The z-score in [8] is -2.35 (inactive).

For `C=C(COC)C(=O)CC[C@@H](OC(=O)c1cccnc1)c1ccc(CO)o1`, the composite z-score in [1] was -0.376; in experiment [2] it was 0.0139; in experiment [3], -0.085; in experiment [4] it was -0.0132; in [5], 0.167; in [6], 1.16. The composite z-score in experiment [7] turned out to be 0.645; in experiment [9], 0.0848; in experiment [10] it was 0.274. Moreover, in experiment [8], the z-score is 0.614 (inactive).

As for `CCOC(=O)C[C@H]1[C@H](OC(=O)Cc2ccc3c(c2)OCO3)[C@@H](NC(=O)c2ccc(-c3ccccc3)cc2)c2cc(OCCCO)ccc2N1C(=O)c1ccccc1`, the composite z-score in experiment [1] is -0.386; in [2], -0.0093; in experiment [3], -0.0144; in experiment [4], 0.585; in [5], 0.537; in experiment [6], 0.371. Further, the composite z-score in experiment [7] is 0.797; in experiment [9], 0.239; in experiment [10] it was -0.374. In experiment [8], the z-score is -3.42 (inactive).

Turning to `COC(=O)[C@@]1(Cc2ccc(F)cc2)[C@H]2c3cc(C(=O)N(C)C)n(CCc4ccccn4)c3C[C@H]2CN1C(=O)c1ccccc1`, the composite z-score came to 0.681 in experiment [1]; 0.466 in experiment [2]; 0.723 in experiment [3]; 0.759 in experiment [4]; 1.52 in [5]; 0.183 in experiment [6]. The composite z-score in [7] was found to be 1.09; in experiment [9], 2.35; in experiment [10], 0.178. Moreover, the z-score in experiment [8] is 1.98 (inactive).

On to `CC(=O)NCCCC[C@@H]1NC(=O)[C@@H]2C[C@H](C(=O)NCCCCCCNC(=O)CS)[C@H](c3ccc(O)cc3)N2C1=O`, for which the composite z-score is 0.219 in [1]; 0.463 in experiment [2]; -0.0985 in experiment [3]; -0.1 in experiment [4]; -0.498 in [5]; 1.49 in experiment [6]. Also, the figures for the composite z-score in [7], in experiment [9] and in experiment [10] were 1.27, -0.715 and -0.0645, respectively. In [8], the z-score is 1.5 (inactive).

Consider `CN(C)C(=O)[C@]1(CCC(=O)OC(C)(C)C)N=C(c2ccc(OCCCO)cc2)O[C@@H]1c1ccccc1N=[N+]=[N-]`, for which the composite z-score in experiment [1] amounted to 0.542; in [2], 1.78; in [3], 0.147; in experiment [4], 1.2; in [5], 1.36; in [6] it was 2.01. Moreover, the values for the composite z-score in [7], in experiment [9] and in [10] were 1.45, 1.43 and -0.0867, respectively. The z-score in [8] is 3.22 (inactive).

`COC(=O)C(CC#Cc1ccc2c(c1)[C@]1(C(=O)N2)[C@H](c2ccc(OCCO)cc2)N2[C@H](c3ccccc3)[C@H](c3ccccc3)OC(=O)[C@H]2[C@@H]1C(=O)NC[C@H](O)c1ccccc1)C(=O)OC`: the composite z-score was 0.194 in [1]; 0.855 in experiment [2]; -0.0011 in experiment [3]; 1.12 in experiment [4]; 0.694 in experiment [5]; 1.29 in [6]. For the same compound, the composite z-score in [7] was 1.26; in [9] it was -0.0592; in experiment [10], 0.0274. Further, the z-score in experiment [8] was 1.03 (inactive).
